PubChem BioAssay AID1159580 (chemical genetic matrix, 2015)
“And” between values parts separate entries of the source, which are not always exact repeats. Equal entries are not always repeated. Among all 5,500 compounds or so, about 2,000 (36%) were called active. About 18% were inconclusive and are not listed. No stated cut-off is given here; in the data, active means normalized growth mostly below about 0.91 (no sharp cut-off); inconclusive means no clear call, values can overlap the other calls; inactive means mostly above about 0.92. Some of the results follow.

Test: chemical genetic growth profiling, strain panel (AID 1159580);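 further: tested at 20 µM; growth read once vehicle control cultures reached saturation at 30 °C; 1 = growth at the plate median or of vehicle wells; lower values mean less growth of the strain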
Conditions: growth OD

Measured: normalized growth

NC(CO)C(=O)NNCc1ccc(O)c(O)c1O (configuration not stated)
active: S. cerevisiae deletion strains, locus YMR058W, strain fet3, active compounds read low 0.688 | S. cerevisiae deletion strains, locus YNL209W, strain ssb2, active compounds read low 0.9
inactive: S. cerevisiae deletion strains, locus YJR066W, strain TOR1, active compounds read low 0.99 | S. cerevisiae deletion strains, locus YJR075W, strain HOC1, active compounds read low 1.01 and 0.944 | S. cerevisiae deletion strains, locus YKL009W, strain mrt4, active compounds read low 0.973 | S. cerevisiae deletion strains, locus YKL068W, active compounds read low 1.01 | S. cerevisiae deletion strains, locus YKL085W, strain MDH1 (second series), active compounds read low 1 | S. cerevisiae deletion strains, locus YKL085W, strain MDH1, active compounds read low 1 | S. cerevisiae deletion strains, locus YKL160W, strain elf1, active compounds read low 1.02 | S. cerevisiae deletion strains, locus YKR001C, strain vps1, active compounds read low 0.986 | S. cerevisiae deletion strains, locus YKR026C, strain gcn3, active compounds read low 0.991 | S. cerevisiae deletion strains, locus YKR091W, strain srl3, active compounds read low 0.993 | S. cerevisiae deletion strains, locus YLL001W, strain dnm1, active compounds read low 1.03 | S. cerevisiae deletion strains, locus YLL026W, active compounds read low 1.02 | S. cerevisiae deletion strains, locus YLL041C, strain sdh2, active compounds read low 1 | S. cerevisiae deletion strains, locus YLR027C, strain aat2, active compounds read low 1.01 | S. cerevisiae deletion strains, locus YLR039C, strain RIC1, active compounds read low 1.01 | S. cerevisiae deletion strains, locus YLR058C, strain SHM2, active compounds read low 1.01 | S. cerevisiae deletion strains, locus YLR102C, strain apc9, active compounds read low 0.983 | S. cerevisiae deletion strains, locus YLR113W, strain HOG1, active compounds read low 1.1 | S. cerevisiae deletion strains, locus YLR221C, strain rsa3, active compounds read low 0.951 | S. cerevisiae deletion strains, locus YLR258W, strain gsy2, active compounds read low 0.974 | S. cerevisiae deletion strains, locus YLR262C, strain YPT6 (second series), active compounds read low 0.915 | S. cerevisiae deletion strains, locus YLR262C, strain YPT6, active compounds read low 1.04 | S. cerevisiae deletion strains, locus YLR268W, strain sec22, active compounds read low 0.984 | S. cerevisiae deletion strains, locus YLR320W, strain mms22, active compounds read low 0.987 | S. cerevisiae deletion strains, locus YLR330W, strain CHS5, active compounds read low 1.01 | S. cerevisiae deletion strains, locus YLR342W, strain FKS1 (second series), active compounds read low 1.06 | S. cerevisiae deletion strains, locus YLR342W, strain FKS1, active compounds read low 1.01 | S. cerevisiae deletion strains, locus YLR357W, strain rsc2, active compounds read low 0.911 | S. cerevisiae deletion strains, locus YLR370C, strain arc18, active compounds read low 0.995 | S. cerevisiae deletion strains, locus YLR371W, strain rom2, active compounds read low 0.991 | S. cerevisiae deletion strains, locus YLR384C, strain iki3, active compounds read low 1 | S. cerevisiae deletion strains, locus YLR418C, strain cdc73, active compounds read low 0.98 | S. cerevisiae deletion strains, locus YML016C, strain PPZ1, active compounds read low 1.01 | S. cerevisiae deletion strains, locus YML032C, strain rad52, active compounds read low 0.993 | S. cerevisiae deletion strains, locus YML120C, strain ndi1, active compounds read low 1.01 | S. cerevisiae deletion strains, locus YML124C, strain tub3, active compounds read low 0.996 | S. cerevisiae deletion strains, locus YMR078C, strain ctf18, active compounds read low 0.992 | S. cerevisiae deletion strains, locus YMR125W, strain sto1, active compounds read low 1.01 | S. cerevisiae deletion strains, locus YMR129W, active compounds read low 0.992 | S. cerevisiae deletion strains, locus YMR205C, strain PFK2, active compounds read low 1.07 | S. cerevisiae deletion strains, locus YMR223W, strain ubp8, active compounds read low 1.01 | S. cerevisiae deletion strains, locus YMR231W, strain pep5, active compounds read low 0.991 | S. cerevisiae deletion strains, locus YMR307W, strain GAS1, active compounds read low 1 and 0.976 | S. cerevisiae deletion strains, locus YNL067W, strain RPL9B, active compounds read low 0.984 | S. cerevisiae deletion strains, locus YNL071W, strain lat1, active compounds read low 1.01 | S. cerevisiae deletion strains, locus YNL153C, strain GIM3, active compounds read low 1 | S. cerevisiae deletion strains, locus YNL175C, strain NOP13, active compounds read low 0.988 | S. cerevisiae deletion strains, locus YNL183C, strain NPR1, active compounds read low 0.99 | S. cerevisiae deletion strains, locus YNL197C, strain WHI3, active compounds read low 0.935 | S. cerevisiae deletion strains, locus YNL224C, strain SQS1, active compounds read low 1.01 | S. cerevisiae deletion strains, locus YNL233W, strain BNI4, active compounds read low 0.998 | S. cerevisiae deletion strains, locus YNL248C, strain rpa49, active compounds read low 0.946 | S. cerevisiae deletion strains, locus YNL250W, strain rad50, active compounds read low 0.983 | S. cerevisiae deletion strains, locus YNL271C, strain bni1, active compounds read low 1 | S. cerevisiae deletion strains, locus YNL298W, strain CLA4, active compounds read low 0.988 | S. cerevisiae deletion strains, locus YNL307C, strain MCK1, active compounds read low 0.982 | S. cerevisiae deletion strains, locus YNL322C, strain KRE1 (second series), active compounds read low 0.999 | S. cerevisiae deletion strains, locus YNR049C, strain mso1, active compounds read low 0.99 | S. cerevisiae deletion strains, locus YNR052C, strain pop2, active compounds read low 1.01 | S. cerevisiae deletion strains, locus YOL012C, strain htz1 0.788 | S. cerevisiae deletion strains, locus YOL147C, strain pex11, active compounds read low 0.98 | S. cerevisiae deletion strains, locus YOR001W, strain rrp6, active compounds read low 1.03 | S. cerevisiae deletion strains, locus YOR061W, strain CKA2, active compounds read low 1.01 | S. cerevisiae deletion strains, locus YOR069W, strain VPS5, active compounds read low 1 | S. cerevisiae deletion strains, locus YOR070C, strain gyp1, active compounds read low 0.972 | S. cerevisiae deletion strains, locus YOR080W, strain dia2, active compounds read low 1.01 | S. cerevisiae deletion strains, locus YOR083W, strain WHI5 (second series), active compounds read low 0.978 | S. cerevisiae deletion strains, locus YOR083W, strain WHI5, active compounds read low 0.986 | S. cerevisiae deletion strains, locus YOR106W, strain vam3, active compounds read low 0.948 | S. cerevisiae deletion strains, locus YOR136W, strain idh2, active compounds read low 0.97 | S. cerevisiae deletion strains, locus YOR144C, strain elg1, active compounds read low 0.987 | S. cerevisiae deletion strains, locus YOR184W, strain ser1, active compounds read low 0.993 | S. cerevisiae deletion strains, locus YOR231W, strain MKK1, active compounds read low 1.07 | S. cerevisiae deletion strains, locus YOR265W, strain rbl2, active compounds read low 0.996 | S. cerevisiae deletion strains, locus YOR270C, strain vph1, active compounds read low 0.996 | S. cerevisiae deletion strains, locus YOR290C, strain snf2, active compounds read low 0.957 | S. cerevisiae deletion strains, locus YOR316C, strain cot1, active compounds read low 0.991 | S. cerevisiae deletion strains, locus YPL051W, strain arl3, active compounds read low 0.973 | S. cerevisiae deletion strains, locus YPL055C, strain LGE1, active compounds read low 1.01 and 0.959 | S. cerevisiae deletion strains, locus YPL078C, strain atp4, active compounds read low 1.02 | S. cerevisiae deletion strains, locus YPL106C, strain sse1, active compounds read low 0.936 | S. cerevisiae deletion strains, locus YPL240C, strain hsp82, active compounds read low 0.991 | S. cerevisiae deletion strains, locus YPL241C, strain CIN2, active compounds read low 1.01 | S. cerevisiae deletion strains, locus YPL256C, strain CLN2, active compounds read low 1.09 | S. cerevisiae deletion strains, locus YPR119W, strain clb2, active compounds read low 0.999 | S. cerevisiae deletion strains, locus YPR141C, strain kar3, active compounds read low 0.987 | S. cerevisiae deletion strains, locus YPR163C, strain tif3, active compounds read low 0.991 | S. cerevisiae deletion strains, locus YPR167C, strain met16, active compounds read low 0.994 | S. cerevisiae deletion strains, strain wtn01, active compounds read low 1.02 | S. cerevisiae strains, strain wild type, active compounds read low 1
